Data from PubChem BioAssay (NCI).
Where “and” joins values, the source holds several entries; their conditions need not be identical. Equal entries are not always repeated. The panel holds about 83,000 compounds, 20% with a hit somewhere; the sample as a whole holds those more often.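 The endpoint reported here, percent growth, reads 100 for growth as untreated, 0 for no net growth and -100 for all cells dead.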 Calls of active or inactive are those of the source. How the source made its calls: active means growth percent below 10; inactive means the rest.

Each compound was assayed on NCI-H322M lung (assay: NCI-60 one-dose screen, 48 h (100 = growth as untreated, 0 = no growth, -100 = all killed)). Details: 10 µM unless noted.
With CC(=O)Nc1cccc2c1CCCC2 the growth was 113% (inactive) and 98% (inactive).
For Clc1ccc(SSc2ccc(Cl)cc2)cc1, the growth was 95.6% (inactive) and 108% (inactive).
For Cc1nnc(NC/C=C/c2ccccc2)s1, the growth was 88.5% (inactive) and 112% (inactive).
In the case of Cc1cccc(/C=C\C(=O)c2ccccc2)c1, the growth is reported as 97% (inactive) and 93.7% (inactive).
COC(=O)[C@H]1CCCN1C(=O)C1CCCN1C(=O)[C@@H](Cc1ccccc1)NC(=S)Nc1cc(C(F)(F)F)cc(C(F)(F)F)c1 (stereo partly drawn) was tested, and the growth was 142% (inactive) and 88.4% (inactive).
CNc1cc(-c2cccc(OC(F)(F)F)c2)nc2ccc(N3CCCC3)cc12 was tested, and the growth was 61.8% (inactive) and -4.66% (active) and 76.6% (inactive).
For O=[N+]([O-])c1ccc(-n2[nH]nnc2=S)cc1, the growth was 92.8% (inactive).
With O=[N+]([O-])c1ccc(Oc2ccccc2)cc1 the growth was 104% (inactive) and 111% (inactive).
With CC(C(=O)O)n1cc(C#N)c(=O)[nH]c1=O (stereo not drawn) the growth was 112% (inactive) and 111% (inactive).
In the case of CNC(=O)c1cc(Oc2ccc(NC(=O)Nc3ccc(Cl)c(C(F)(F)F)c3)cc2)ccn1, the growth is reported as -2.52% (active) and 18.3% (inactive).
With COc1ccc(/C(C#N)=C/c2ccccn2)cc1 the growth was 108% (inactive) and 110% (inactive).
In the case of Nc1n[nH]c(=S)n1-c1ccc(Cl)cc1, the growth is reported as 98.7% (inactive).
In the case of CCOC(=O)C(C(=O)OCC)C(c1ccccc1)N1CCN(c2ccccc2)CC1 (stereo not drawn), the growth is reported as 93.3% (inactive) and 107% (inactive).
